# Assay outcomes from PubChem BioAssay.
# Hits are enriched below; roughly 12% of the tested compounds scored in any of these assays.
# L3MBTL1 block – blocks human L3MBTL1; AlphaScreen L3MBTL1–H3K9me1 peptide binding; Potency, µM (top dose mostly 57.1 µM), without a hit: top-dose activity, negative = inhibition, usual class: inhibitors; Q9Y468; 230,000 compounds, 0.66% hits; note: % is set by controls: 0 for no effect and ±100 for the full control effect; nearly all actives have a fitted effect of over 60% in size
#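 L3MBTL1 50 nM + b-AHA-H3(1-15)K9me1 75 nM, 30 min RT; compound added, 30 min RT; streptavidin donor/Ni-chelate acceptor beads 10 ug/mL each final, 30 min RT dark; AlphaScreen read.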
# HP1b chromo inh – HP1-beta chromodomain-methylated histone interaction inhibition; P83916; AlphaScreen HP1-beta / biotin-H3K9me3 peptide binding; Potency, µM (highest dose often 114 µM), for inactives: at the highest dose activity change, negative = inhibition, most hits filed as inhibitors; 390,000 compounds, 0.56% hits; AID 540317; note: nearly all actives have a fitted effect of over 70% in size
#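 HP1-beta protein (50 nM final) preincubated 30 min at room temperature with biotinylated H3(1-18)K9me3 peptide (50 nM) in PBS pH 7.4, 0.01% Tween-20, then compound added for 30 min. AlphaScreen streptavidin donor/nickel chelate acceptor beads (10 ug/mL final), 30 min dark, luminescence read.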
# JMJD2A Tudor – JMJD2A Tudor domain (human) inhibition. Potency, µM (series often up to 114 µM), inactives show at the top dose activity change, negative = inhibition, usual class: inhibitors. O75164. 390,000 compounds, 4.4% hits. AlphaScreen JMJD2A-Tudor / H3K4me3 peptide binding; note: % is set by controls: 0 for no effect and ±100 for the full control effect; nearly all actives have a fitted effect of over 50% in size
# G9a inh – blocks human histone lysine methyltransferase G9a | Q96KQ7 | G9a H3K9 monomethylation, AlphaScreen, 2 h | Potency, µM (series often up to 102 µM), inactives show top-dose activity, negative = inhibition, most hits filed as inhibitors | 350,000 compounds, 8.8% hits | AID 504332; note: % is set by controls: 0 for no effect and ±100 for the full control effect; nearly all actives have a fitted effect of over 75% in size
#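 Signal arises when biotinylated H3K9 peptide, once monomethylated, bridges streptavidin donor and antibody-captured acceptor beads. Enzyme at 20 nM was preincubated 15 min with test compounds; peptide 500 nM and SAM 20 uM then reacted for 2 h.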
# Sfp inh – Sfp phosphopantetheinyl transferase inhibition; AID 1490; Biochemical Sfp PPTase activity, qHTS; 310,000 compounds, 3.5% hits; Q9F4F7; Potency, µM, inactives show largest response in the series, negative = inhibition, actives largely listed as inhibitors;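 note: the enzyme is Sfp with the accession as filed and its product quenches rhodamine fluorescence; 0% = enzyme reaction without inhibitor and -100% = no enzyme wells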
#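 Step 1, compound plus 15 nM Sfp-PPTase, 15 min, room temperature. Step 2, add rhodamine-CoA (5 uM) and BHQ-2-YbbR (12.5 uM). Step 3, read 525/598 nm fluorescence at 0 and 30 min.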
# BAZ2B inh – blocks human BAZ2B; Q9UIF8; AlphaScreen BAZ2B-H3K14Ac peptide displacement; Potency, µM (highest dose often 114 µM), for the others: at the highest dose activity change, negative = inhibition, most hits filed as inhibitors; 360,000 compounds, 4.4% hits; AID 504333; note: % is set by controls: 0 for no effect and ±100 for the full control effect; nearly all actives have a fitted effect of over 60% in size
#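 Multi-concentration screen (max 110 uM) measuring displacement of acetylated histone H3 peptide from BAZ2B by AlphaScreen, using 50 nM protein, 50 nM peptide and 10 ug/mL streptavidin donor plus Ni-chelate acceptor beads.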
# * = called active by the depositor; u = inconclusive; x = no result shown; [ ] = remark or other dose. Calls come from the whole dose curve; as a rule, active = well fitted curve in the direction sought with a large enough effect; inconclusive = small, poorly fitted or top-dose-only effect, or another doubt; inactive = no such curve, though single readings can be large; an effect the other way counts as inactive or inconclusive. Potency is the fitted concentration of half-maximal effect.
SMILES,L3MBTL1 block,HP1b chromo inh,JMJD2A Tudor,G9a inh,Sfp inh,BAZ2B inh
Cc1ccc(Nc2nc(-c3ccc(S(=O)(=O)N4CCCC4)cc3)cs2)cc1C,-5%,0%,u,45µM*,-19%,u
C/C(=C\c1ccccc1)CN(C)CCN(C)C,6%,x,x,56µM*,9%,-2%
CCN(C(=O)COC(=O)/C=C/c1ccc(C)o1)c1c(N)n(Cc2ccccc2)c(=O)[nH]c1=O,-3%,u,79µM*,11µM*,x,0%
CCN(CC)c1ccc(N2C(=O)CSC2=S)cc1,2%,u,50µM*,5%,8%,-4%
COc1ccc(N2CCN(C(c3ccc4ncccc4c3)c3nnnn3C(C)(C)C)CC2)cc1 (stereo unspecified),u,-12%,u,u,1%,35µM*
CC(C)(C)OC(=O)NCCc1nnc(SCC(=O)c2ccc(Cl)cc2)o1,11%,6%,-18%,-3%[12.7 µM],-37%,-24%
COC(=O)c1ccc2c(=O)n(Cc3ccc4c(c3)OCO4)c(=S)[nH]c2c1,x,45%,-10%,24%,-2%,-4%
CCOc1ccccc1CNC(=O)CCCn1c(=O)c2cccn2c2ccc(F)cc21,x,22%,-6%,-4%[59 µM],x,0%
CCOC(=O)c1cnc2c(ccc3ccccc32)c1Nc1ccccc1O,x,31%,-8%,-13%[59 µM],x,-12%
O=C(COc1ccccc1)Nc1ccc2nc(SCCOc3ccccc3)sc2c1,x,62%,-11%,2%[59 µM],x,-36%
COc1ccc(OC)c(C2=Nn3c(nnc3-c3ccc(OC)c(OC)c3)SC2)c1,x,x,u,x,-16%,x
Cc1[nH]c2ccccc2c1/C=N/Nc1ccccn1,u,x,x,u,u,35µM*
O=C(Nc1ccccc1C(F)(F)F)c1ccc(F)c(S(=O)(=O)N2CCc3ccccc3C2)c1,x,12%,-26%,2%[59 µM],x,-2%
CC(=O)c1c(C)nc(-c2cccc([N+](=O)[O-])c2)n1O,-5%,0%,-26%,u,u,u
Cc1cc(NC(=O)CCNS(=O)(=O)c2ccc3c(c2)CCCC(=O)N3)ccc1Br,x,24%,-5%,-29%[59 µM],x,8%[57.1 µM]
Cc1ccc(S(=O)(=O)c2cn(CC(=O)Nc3ccc4c(c3)OCO4)c3ccc(F)cc3c2=O)cc1,x,18%,-11%,-7%[59 µM],x,-16%
Cc1ccc(C)n1-c1cc(S(=O)(=O)N2CCOCC2)ccc1N1CCCC1,-12%,-3%,79µM*,u,u,-8%
CCOc1ccc(OCC)c(NS(=O)(=O)c2ccc3c(c2)CCCN3C(C)=O)c1,x,19%[57 µM],-24%,2%[59 µM],x,-11%
Cc1nc2sc(C(c3ccco3)N3CCc4ccccc4C3)c(O)n2n1 (stereo unspecified),x,-6%,56µM*,x,x,x
CCOC(=O)N1CCN(C(=O)c2ccc(CNS(=O)(=O)c3ccc(C)cc3)cc2)CC1,0%,35%,1%,-3%,13%,3%
Cc1ccc(OCC(=O)Nc2nc(-c3ccccn3)cs2)c(C)c1,-13%,-9%,-27%,40µM*,x,3%
COc1ccc(C(=O)CSc2nnc(CNC(=O)c3ccc(OC)cc3)n2C)cc1,9%,15%,50µM*,u,-10%,4%
COc1cc2c(cc1NS(=O)(=O)c1cccc(C#N)c1)n(C)c(=O)n2C,x,-13%,-31%,10µM*,x,79µM*
CC1CCc2c(sc3[nH]c(=S)n(C)c(=O)c23)C1 (stereo unspecified),x,u,u,3.5µM*,79µM*,5%
COc1ccc(C2NC(C(=O)O)Cc3c2[nH]c2ccccc32)cc1OC (stereo unspecified),x,u,3.2µM*,u,-15%,3%
O=C1C(Cl)=C(NCC2CCCO2)C(=O)N1c1ccccc1 (stereo unspecified),10%,42%,9%,u,-9%,-6%
